The record followed here is PubChem BioAssay AID624305 (National Center for Advancing Translational Sciences (NCATS), 2012).

Records with an inconclusive call do not appear. Where a call stands in place of a potency, no number is given. Values without a mark were called inactive. Activity calls are given as the source filed them. Calls follow the shape of the dose curve; as a rule, active = well fitted activation curve with a large enough effect; inconclusive = small, poorly fitted or top-dose-only effect; inactive = no such curve, though single readings can be large or run the other way.
Potency is read from the fitted curve at half-maximal effect.

The assay can be described thus: qHTS assay for re-activators of p53 using a Luc reporter: Hit Validation. Also: nearly all actives have a fitted effect of over 75% in size. The note with it: p53-responsive luciferase reporter cells, luminescence, H1299 line expressing heat-sensitive Ala138Val p53; series mostly up to 46.1 µM. In a few lines:
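H1299 (p53-null) cells stably carrying p53-A138V and a BP100-luciferase reporter, 1000 cells/well, treated 24 h at 37 deg C. Compounds at several concentrations, 1:5 dilution; nocodazole control; luminescence read after 10 min with detection reagent.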
Take `Cc1cc(Oc2ccccc2)nc(-c2ccccc2O)n1`: the Potency entry is “inactive”.

As for `NNc1nc(NCc2ccccc2)nc(N2CCOCC2)n1`, the Potency result is “inactive”.

Turning to `O=C(CCc1nc(-c2ccccc2)no1)N1CCCC1`, the Potency result is “inactive”.

For `Cc1ccc2nc(C(F)(F)F)c(C#N)c(N)c2c1`, the Potency entry was “inactive”.

For `Cc1nc2cc(-c3ccccc3)nn2c(N)c1-c1ccccc1`, the Potency is 0.411 µM (active).

With `OCc1cc(Br)ccc1OCc1nc2ccccc2s1`, the Potency was 2.91 µM (active).

On to `C/C(=N\NC(=O)c1cc(C)nc2ccccc12)c1ccccn1`, for which the Potency is 16.4 µM (active).

With `COc1ccc(-n2cnc3c(cnn3CCC#N)c2=N)cc1`, the Potency entry is “inactive”.

For `Cc1ccsc1/C=C(\C#N)C(=O)Nc1c(C)n(C)n(-c2ccccc2)c1=O`, the Potency result is “inactive”.

As for `Oc1c(CN2CCOCC2)cc(COCc2ccccc2)c2cccnc12`, the Potency entry is “inactive”.

For the compound `Cc1cc(CC(C)C)n(-c2nc3ccccc3c(=O)n2OCC(N)=O)n1`, the Potency result was “inactive”.

With `Cc1ccc(NC(=S)NC(=O)C2CCCC2)c(Br)c1`, the Potency was 3.66 µM (active).

Take `O=C(NCC(=O)N1CCN(c2ncccn2)CC1)c1ccc(F)cc1`: the Potency entry is “inactive”.

For `Cc1cccc(C)c1Nc1c(-c2ccccn2)nc2ccccn12`, the Potency result is “inactive”.

For `CC1CCC(NC(=O)C2CCN(C(=O)Nc3ccccc3)CC2)CC1` (stereo not drawn), the Potency entry was “inactive”.

Regarding `C/C(=N\NC(=S)NC(C)C)c1ccc(Cl)s1`, the Potency entry is “inactive”.

In the case of `Clc1cccc(N/N=C(\Cc2nc3ccccc3[nH]2)c2ccccc2)c1`, the Potency entry was “inactive”.

Turning to `Cc1cccc(NC(=S)NC(=O)C2CC2)c1`, the Potency result was “inactive”.

`O=C(N/N=C/c1ccccc1O)C1CC(=O)N(c2ccc(Cl)cc2)C1` (stereo not drawn): the Potency result is “inactive”.

As to `Cc1ccc2oc(-c3ccc(C)c(NC(=S)NC(=O)c4cccs4)c3)nc2c1`, the Potency is 4.61 µM (active).

For `COc1cc(C(=O)NCCc2cn3ccc(C)cc3n2)cc(OC)c1OC`, the activation is 13.6% [at 9.22 µM].

As to `O=C(NC(=S)Nc1nc2ccccc2s1)c1ccco1`, the Potency is 0.58 µM (active).

Regarding `Cc1ccc(CNc2cc(C(=O)O)ccc2Cl)s1`, the Potency entry is “inactive”.

For the compound `COc1ccc2nc(NC(=O)Nc3ccccc3OC)sc2c1`, the Potency is 9.2 µM (active).

Take `Cc1cccc(-c2noc(CCC(=O)N3CCN(c4cc(C)ccc4C)CC3)n2)c1`: the Potency was 23.1 µM (active).

As to `COCCn1c(C)cc(C(=O)COc2ccc(N(C)S(=O)(=O)c3ccc(C)cc3)cc2)c1C`, the Potency result was “inactive”.

On to `CCN1CCN(CC(=O)Nc2nc3ccc(C)cc3s2)CC1`, for which the Potency entry is “inactive”.

For `CC1(C)Oc2ccc(NC(=O)C3COc4ccccc4O3)cc2O1` (stereo not drawn), the Potency was 1.3 µM (active).

Regarding `COc1ccc(N2CCN(C(=O)COC(=O)c3ccc(OC(F)F)cc3)CC2)cc1`, the Potency result was “inactive”.

Regarding `CCc1ccc(OCC(=O)NC(NC(=S)Nc2ccccc2C)C(Cl)(Cl)Cl)cc1` (stereo not drawn), the Potency result is “inactive”.

For the compound `Cc1c(/C(O)=C2/C(=O)C(=O)N(Cc3cccnc3)C2c2cccs2)cnn1-c1ccccc1` (stereo not drawn), the Potency was 8.2 µM (active).

As for `O=C(Cc1ccccc1)NCc1ccc(F)cc1`, the Potency entry is “inactive”.

In the case of `CCCOc1ccc(-c2cc3onc(-c4ccccc4)c3c(=O)n2C)cc1`, the Potency is 5.8 µM (active).

As to `Cc1cc(NC(c2cccnc2)c2ccc3cccnc3c2O)no1` (stereo not drawn), the Potency entry was “inactive”.

As to `CN1CCN(C(=O)c2cc3ccccc3cc2O)CC1`, the Potency entry was “inactive”.

As to `c1ccc(-c2cn3c(n2)SCC3)cc1`, the Potency is 9.2 µM (active).

Consider `Cc1c(/C(O)=C2/C(=O)C(=O)N(CCN3CCOCC3)C2c2cccs2)cnn1-c1ccccc1` (stereo not drawn), for which the Potency is 8.2 µM (active).

On to `Fc1ccccc1OCCSc1nnnn1-c1ccccc1`, for which the Potency was 0.82 µM (active).
